# According to PubChem BioAssay (NCI):
# Compounds without any hit were thinned out: in the full panel of roughly 83,000, 20% have a hit.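 Single-dose data. Exposure time 48 hours. Values below 10 considered active.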 The source made the active and inactive calls.
# Test system: HL-60(TB) leukemia
# Experiment: NCI-60 one-dose screen, 48 h (100 = growth as untreated, 0 = no growth, -100 = all killed)
# Conditions: 10 µM unless noted
row,SMILES,growth
1,Cc1ccc(C(=O)Nc2cc(-c3ccncc3)cc(C(F)(F)F)c2)cc1C#Cc1cnc2cccnn12,16.8% (inactive)
2,CC1(C)CC[C@]2(C(=O)O)CC[C@]3(C)C(=CCC4[C@@]5(C)C[C@@H](O)[C@@H]6OC(c7cccc(F)c7)OC[C@@]6(C)C5CC[C@]43C)C2C1 (some centres not stated),9.5% (active)
3,COc1ccc2[nH]c(=O)cc(-n3ncc(C(=O)/C=C/c4cc(OC)c(OC)c(OC)c4)c3C)c2c1,-33.4% (active)
4,COc1ccc(CCC2NCCc3c(Br)c4c(c(OC)c32)OCO4)cc1 (configuration not stated),-11.6% (active)
5,O=C1NC(=O)/C(=C/c2ccccc2OCc2cc3ccccc3nc2Cl)S1,99% (inactive)
6,Cc1cc(C)nc(NS(=O)(=O)c2ccc(N/C(N)=N/c3nccc(-c4ccccc4)n3)cc2)n1,-25.8% (active)
7,CCCn1c(=O)c2[nH]c(-c3ccc(OCc4nc5ccc(C#N)cc5[nH]4)cc3)nc2n(CCC)c1=O,95.4% (inactive)
8,Clc1ccc2c(N/N=C/c3c[nH]c4ccc(Br)cc34)ccnc2c1,-74.7% (active)
9,CO[C@H]1CSS[C@@H]1Cn1nc(-c2ccc(Oc3ccccc3)cc2)c2c(N)ncnc21,8.96% (active)
10,O=C(/C=C/Nc1ccccc1)c1ccc2c(c1)Nc1ccccc1S2,90.9% (inactive)
11,COc1ccc2oc(=O)c(-c3csc(N/N=C(\C)c4cc(OC)c(OC)c(OC)c4)n3)cc2c1,107% (inactive)
12,O=C1NC2C=CC=CC2/C1=C1/SC(=S)N(C2CC(=O)N(c3ccc(Br)cc3)C2=O)C1=O (configuration not stated),58.9% (inactive)
13,Cc1cc(C)c2[nH]c(=O)c(C(c3nnnn3Cc3ccc4c(c3)OCO4)N3CCN(C)CC3)cc2c1 (configuration not stated),129% (inactive)
14,Cn1cc(-c2cc(N)n3nc(-c4c[nH]c5ccc(F)cc45)cc3n2)c2cc(Br)cnc21,33.2% (inactive)
15,N#Cc1c(-c2ccc(F)cc2)nc(SCc2ccccc2)nc1N1CCNCC1,-14.7% (active)
16,C=C1CC[C@@H]2[C@]3(C)COC(c4cn[nH]c4-c4ccc(OC)cc4)O[C@@H]3CC[C@@]2(C)[C@@H]1C/C=C1/C(=O)OCC1O (some centres not stated),1.59% (active)
17,Nc1nnc(-c2c[nH]c3ncc(Br)cc23)c(-c2c[nH]c3ccc(Br)cc23)n1,11.2% (inactive)
18,C[C@H](Nc1nc(NCCc2ccccc2)nc2ccccc12)c1ccccc1,-48.2% (active)
19,COc1cc(C2CC(c3ccc(C)cc3)=Nc3c(N)nc(N)nc3N2)ccc1Oc1nc(Nc2ccc(F)cc2)nc(N(C)C)n1 (configuration not stated),52% (inactive)
20,CC1=NN(C2=NC(=O)C(CC(=O)Nc3ccccc3C(F)(F)F)S2)C(c2ccc(N(C)C)cc2)C1 (configuration not stated),10.7% (inactive)
21,O=C(Cn1c(-c2ccccc2)nc2ccccc21)N=Nc1c(O)[nH]c2ccc(Br)cc12,42.4% (inactive)
22,O=S(=O)(Nc1ncccn1)c1ccc(-n2c(-c3ccc(Br)cc3)nc(-c3ccccc3)c2-c2ccccc2)cc1,41.2% (inactive)
23,N#Cc1cc(-c2ccnc(Nc3ccc(N4CCN(C5COC5)CC4)cc3)n2)ccc1N1CCCC1,48.1% (inactive)
24,CN(C(=O)c1ccc(C(F)(F)F)cc1C(F)(F)F)c1sc2c(c1C#N)CCC(=O)C2,55.3% (inactive)
25,COc1cc(/C=C/C(=O)c2cnn(-c3cc(=O)[nH]c4ccc(Cl)cc34)c2C)cc(OC)c1OC,-23.1% (active)
26,COc1ccc(NC(=O)[C@@H](N)Cc2ccccc2)cc1C(=O)Nc1cccc(C2CC(=O)c3c(cc(OC)c(OC)c3OC)O2)c1 (some centres not stated),1.01% (active)
27,COc1ccc(N2N=C(c3ccc4c(c3)OCO4)CC2c2cccc(NC(=O)CCCNS(=O)(=O)c3ccc(F)cc3)c2)cc1 (configuration not stated),55.7% (inactive)
